Hits are enriched below; roughly 5.2% of the tested compounds scored in any of these assays.
SKN-1 block = C. elegans SKN-1 inhibition; inhibition, % at 21.8 µM; C. elegans VP596 Pgst-4::GFP/RFP ratio, acrylamide-induced, 24 h; hit rate 0.49% among 360,000;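 active = interference check ratio from 0.5 to 1.5 plus GFP to RFP signal ratio inhibition reaching or exceeding a fixed threshold, cut at about 30% in these data, passing the limit was not always enough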
GRIN3A LBD mod = modulators (binders) of human NR3A ligand-binding domain; NR3A LBD differential scanning fluorimetry, Tm shift; 0% = protein alone, 100% = glycine-bound protein; Tm shift relative to glycine control, % at 25 µM; hit rate 2.5% among 340,000;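 active = melting temperature shift of at least 10% of the positive control shift, at one fixed dose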
Vif imaging = blocks HIV Vif function | HEK293T cells, Vif self-association by quenched fluorescence, imaging, 24 h | hit rate 0.35% among 340,000 | inhibition, % at 7.49 µM; in the data active = inhibition above about 50%, passing the limit was not always enough
NadD inh = blocks S. aureus nicotinate mononucleotide adenylyltransferase. hit rate 0.78% among 360,000. inhibition, % at 20 µM. purified NadD enzyme, colorimetric absorbance read-out; in the data active = inhibition above about 26%
esBAF inh = blocks esBAF chromatin remodeling in mouse ES cells; Bmi1-luciferase knock-in reporter, 24 h; 100% = twice the neutral-well signal; reporter increase, % at 12.5 µM; hit rate 2% among 350,000; AID 602393; in the data active = activation above about 40%;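 also: a rise in the Bmi1 reporter signal indicates esBAF inhibition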
SMARCA2 act = activators of SMARCA2 function; MG213 cells, MMTV-luciferase reporter, dexamethasone, overnight; activation, % at 9.1 µM; hit rate 1% among 370,000; AID 652017; in the data active = activation above about 7.8%
Hits are given with their value; i = inactive; nt = no result given.

SMILES	SKN-1 block	GRIN3A LBD mod	Vif imaging	NadD inh	esBAF inh	SMARCA2 act
CCc1ccc(C2C(C#N)=C(N)SC(N)=C2C#N)cc1	i	i	i	i	nt	i
O=C(N=Nc1c(O)n(Cc2ccccc2)c2ccccc12)c1cc2ccccc2cc1O	i	13	i	40	nt	i
Cc1ccc(S(=O)(=O)N(C)C[C@H]2OCCCC[C@H](C)Oc3ccc(NS(=O)(=O)c4ccccc4)cc3C(=O)N([C@@H](C)CO)C[C@H]2C)cc1	nt	nt	nt	nt	i	nt
COc1cc(CNCc2ccccc2)c(Br)cc1OC1CCCC1	i	i	74.9	i	i	i
CCOC(=O)Nc1cc2c(cc1[N+](=O)[O-])-c1ccccc1C2=O	i	i	i	i	i	i
C[C@@H]1CCCCO[C@H](CN(C)CC2CCCCC2)[C@H](C)CN([C@H](C)CO)C(=O)c2cc(NS(=O)(=O)c3cccs3)ccc2O1	nt	nt	nt	nt	i	nt
COc1cccc(NC(=S)N2CCn3c(nc4ccccc43)C2)c1	i	i	i	i	nt	i
CN(C)C(=O)C[C@H]1C[C@H]2c3cc(NC(=O)Nc4ccccc4)ccc3O[C@H]2[C@H](CO)O1	nt	nt	nt	nt	i	nt
CC1CCN(CCCNC(=O)c2cc3sccc3n2C)CC1	i	i	i	i	i	i
COc1cc(CO)ccc1OCc1ccc(Cl)nc1	i	i	i	i	57	i
Cc1ccc(-c2c3c(nc4sc(C(N)=O)c(N)c24)CCC3)cc1	i	i	i	i	nt	i
CC1(CC(=O)N/N=C/c2ccc(-c3ccc(C(=O)O)cc3)o2)OCCO1	i	i	i	i	i	i
CCc1nnc(NC(=O)c2ccc(COc3ccccc3Cl)o2)s1	i	i	i	i	i	i
Cc1ccc(N(CC(=O)NCC2CCCO2)S(=O)(=O)c2ccc(Cl)cc2)cc1C (centres undefined)	35.1	i	i	i	i	i
O=C(Nc1cccc(Cl)c1)c1cc(S(=O)(=O)N2CCOCC2)cs1	i	31	nt	i	nt	i
CNC(=O)C[C@H]1CC[C@@H]2[C@@H](COc3ccc(NS(=O)(=O)c4ccc(F)cc4)cc3C(=O)N2C)O1	nt	nt	nt	nt	i	nt
CC(C)NC(=O)N(C)C[C@@H]1Oc2c(NS(=O)(=O)c3ccc(Cl)cc3)cccc2C(=O)N([C@@H](C)CO)C[C@@H]1C	nt	nt	nt	nt	i	nt
O=C(N/N=C/c1ccncc1)c1cc2ccccc2cc1O	i	13	i	i	i	i
CC(C)(C)CC(C)(C)c1ccc(O)c(CN2CCN(CCC#N)CC2)c1	i	i	i	i	i	i
COc1cc(OC)cc(-c2cc3cc(F)ccc3cn2)c1	i	i	i	i	68.7	i
C[C@H](CO)N1C[C@H](C)[C@H](CN(C)C(=O)Nc2ccccc2)OCCCC[C@H](C)Oc2ccc(NC(=O)Nc3ccc4c(c3)OCO4)cc2C1=O	nt	nt	nt	nt	49	nt
O=C(OCCN=C1NS(=O)(=O)c2ccccc21)C1CC(=O)N(c2ccc(Cl)cc2)C1 (centres undefined)	i	24	i	i	i	i
CO[C@@H]1CN(C)C(=O)c2cc(NC(=O)Nc3c(C)noc3C)ccc2OC[C@H](C)N(CC2CC2)C[C@@H]1C	nt	nt	nt	nt	i	nt
Nc1c(C=C2C=CC(=O)C=C2)c(=O)nc2sc(CC(=O)N3CCCCC3)nn12	i	i	i	i	i	i
CC(=O)c1ccc(-c2nc3ccccc3n2C)o1	i	i	i	i	55	i
SMILES	SKN-1 block	GRIN3A LBD mod	Vif imaging	NadD inh	esBAF inh	SMARCA2 act
Cc1sc2ncnc(N(C)Cc3cccs3)c2c1C	i	11.0	i	i	nt	i
CCC(C)C(N)C(=O)NC(CCC(=O)OCc1ccccc1)C(N)=O (centres undefined)	i	i	i	i	i	i
COc1ccccc1N(CC(=O)N/N=C/c1c(O)ccc2ccccc12)S(C)(=O)=O	i	i	i	i	nt	i
COc1cc(/C=N/n2cnnc2)ccc1OCCOc1ccccc1	i	i	i	i	i	i
O=C(NCCN1C(=O)C2C3C=CC(C3)C2C1=O)Nc1cccnc1 (centres undefined)	i	i	i	i	i	i
COc1ccc(OCCCSc2ncccn2)cc1	i	i	i	i	56.8	i
COC(=O)[C@H]1[C@H](CO)[C@H]2Cn3c(ccc(-c4ccccc4F)c3=O)[C@H]2N1CC1CCCC1	nt	nt	nt	nt	i	nt
CCC(=O)N(C)C[C@@H]1Oc2cc(C#CC3(O)CCCC3)ccc2S(=O)(=O)N([C@H](C)CO)C[C@H]1C	nt	nt	nt	nt	i	nt
COc1ccccc1C(CC(=O)Nc1ccc(Cl)cc1)c1ccc(OC(C)C)cc1 (centres undefined)	i	12.2	nt	i	nt	i
Cn1c(C(=O)NCc2ccccn2)cc2c(=O)n3ccccc3nc21	i	i	i	i	54	i
O=C(CSc1nc2cc(Cl)ccc2o1)N1CCOCC1	i	i	i	i	i	i
Cc1[nH]n(-c2ccccc2)c(=O)c1/C=N/NC(=O)c1ccc(O)cc1O	i	10.2	i	i	i	nt
Cc1ccc(Cl)c(OC(=O)c2ccc(N3CCOCC3)c([N+](=O)[O-])c2)c1	i	22	nt	i	nt	i
N#CC(c1cccc(Cl)c1)c1ncc(C(F)(F)F)cc1Cl (centres undefined)	i	i	i	i	i	i
S=C(Nc1ccccc1)N1CCn2c(nc3ccccc32)C1	i	i	58	i	nt	i
CC(=O)c1ccc(NC(=O)Nc2cccc3ccccc23)cc1	i	12.9	i	i	i	i
CSc1cccc(NC(=O)c2sc3nc4n(c(=O)c3c2C)CCC4)c1	i	i	i	i	54	i
N#Cc1c(C(F)(F)F)cc(-c2ccccc2)nc1SCc1nc(N)nc(N2CCOCC2)n1	i	16	nt	i	nt	i
CN(C(=O)CSCC(=O)Nc1ccc(Cl)cc1)C1CCCCC1	37.5	i	i	i	nt	i
C/C(=N/OCO/N=C(\C)c1ccccc1)c1ccccc1	i	11.3	i	i	nt	i

Assay outcomes from PubChem.
